Only some compounds are listed: those with a hit (about 5.5% of all), similar ones and a draw of the others.
CBFb-RUNX1 inh: blocks binding between human CBF-beta and RUNX1; Potency, µM (doses to about 59.8 µM), without a hit: at the top dose activity, negative = inhibition, hits mostly inhibitors; AID 1477; AlphaScreen CBFb-His/RUNX1-biotin binding, biochemical; 230,000 tested, under 10 active; Q01196+Q13951; note: % of control where 0% means no effect
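His-tagged CBF-beta and biotinylated RUNX1 (30 nM each) were premixed 20 min at room temperature, exposed to compound for 15 min, then given nickel-chelate and streptavidin AlphaScreen beads (50 ng each). After 90 min, AlphaScreen signal was read.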
MBNL1 CUG block: blocks human MBNL1 binding to CUG repeat RNA. Q9NR56. AID 2675. actives 0.036% (n = 280,000). TR-FRET MBNL1-His/biotin-(CUG)12 binding, 665/545 ratio. Potency, µM (titrated, usually from 57.5 µM), for the others: at the highest dose activity change, negative = inhibition, most hits filed as inhibitors; active = well fitted inhibition curve with a large enough effect in the signal ratio, with a control signal flat, not every such curve was filed as active; inconclusive = small, poorly fitted or top-dose-only effect, or effect the other way, or a change in a side signal; inactive = no such curve, though single readings can be large or run the other way; the % refers to the signal ratio; note: potency is the fitted concentration of half-maximal effect; % is set by controls: 0 for no effect and ±100 for the full control effect
Target sequence (Q9NR56 whole entry, looked up): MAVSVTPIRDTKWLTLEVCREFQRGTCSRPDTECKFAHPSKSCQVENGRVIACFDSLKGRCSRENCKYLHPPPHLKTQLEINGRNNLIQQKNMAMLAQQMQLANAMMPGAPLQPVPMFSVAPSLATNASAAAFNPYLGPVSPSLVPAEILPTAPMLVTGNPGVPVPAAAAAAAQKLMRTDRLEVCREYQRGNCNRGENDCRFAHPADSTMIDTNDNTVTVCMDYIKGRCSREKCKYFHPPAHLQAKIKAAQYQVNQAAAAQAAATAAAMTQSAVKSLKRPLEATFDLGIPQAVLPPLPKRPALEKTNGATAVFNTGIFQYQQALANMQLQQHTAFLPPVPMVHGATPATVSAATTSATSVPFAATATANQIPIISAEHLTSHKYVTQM
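TR-FRET between His-tagged MBNL1 and biotin-(CUG)12 RNA, detected with Tb anti-His antibody (0.055 ng/ul) and streptavidin-XL665 (5 nM), 60 min at room temperature. Compounds titrated 92 nM to 58 uM; 665/545 nm ratio normalized to buffer and complex controls.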
Gal4-VP16 FLuc: inhibits Gal4-VP16 luciferase reporter, ROR gamma counter-screen; Drosophila S2 Gal4-VP16 UAS-luciferase, luminescence, 20 h; Potency, µM (series often up to 53.6 µM), without a hit: at the highest dose activity, negative = inhibition, actives largely listed as inhibitors; actives 3.5% (n = 310,000);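 note: Gal4-VP16 expression switched on by copper sulfate through the metallothionein promoter; potency is the fitted concentration of half-maximal effect; % is set by controls: 0 for no effect and ±100 for the full control effect; nearly all actives have a fitted effect of over 50% in size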
Six1-Eya2 inh: Six1/Eya2 interaction inhibition | Q15475+O00167 | AlphaScreen GST-Six1/His-Eya2 binding, biochemical; hits give low values | activity change, % (test concentration not listed) | actives 0.56% (n = 360,000); in the data active = activity change below about -65%; inconclusive = mostly about -30% to -63%; note: % is set by controls: 0 for no effect and ±100 for the full control effect
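Compounds are tested against tagged Six1 and Eya2 proteins bridged by glutathione donor and nickel acceptor beads; after a one-hour incubation at 37 °C without light, AlphaScreen emission is recorded.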
CtBP-E1A inh: inhibitors of CtBP/E1A interaction; AID 651724; activity change, % (test concentration not listed); AlphaScreen GST-E1A/His-CtBP binding, 1536-well; hits give low values; actives 0.49% (n = 340,000); in the data active = activity change below about -65%; inconclusive = mostly about -30% to -63%; note: % is set by controls: 0 for no effect and ±100 for the full control effect
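AlphaScreen with 125 nM GST-E1A and 125 nM His-CtBP (5X stocks) in Tris pH 8.0, 300 mM NaCl, BSA, Tween 20, TCEP. Compounds preincubated 2 h at 37 deg C, then glutathione donor/nickel acceptor beads added for 1 h at 37 deg C in dark.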
RORgamma inh: ROR gamma (mouse) transcription inhibition; Drosophila S2 Gal4-RORgamma UAS-luciferase reporter, 20 h; P51450; actives 5.4% (n = 310,000); Potency, µM (top dose mostly 53.6 µM), for inactives: at the top dose activity change, negative = inhibition, hits mostly inhibitors; note: potency is the fitted concentration of half-maximal effect; % is set by controls: 0 for no effect and ±100 for the full control effect; nearly all actives have a fitted effect of over 60% in size
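Luminescence from a UAS-regulated Photinus luciferase reporter in stably transfected Drosophila Schneider cells is measured; decreased signal marks ROR gamma inhibition. Fusion expression is induced by 700 uM copper sulfate for 20 hr.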
* hit, by the source's call; u = inconclusive; x = no result given; ! = not confirmed by another sample; [ ] = another dose, or the depositor's remark. Unless noted, calls come from the whole dose curve; as a rule, active = well fitted curve in the direction sought with a large enough effect; inconclusive = small, poorly fitted or top-dose-only effect, or another doubt; inactive = no such curve, though single readings can be large; an effect the other way counts as inactive or inconclusive.

SMILES	CBFb-RUNX1 inh	MBNL1 CUG block	Gal4-VP16 FLuc	Six1-Eya2 inh	CtBP-E1A inh	RORgamma inh
CCOC(=O)N1CCN(S(=O)(=O)c2ccc(C(=O)NNc3nc4cc(C)cc(C)c4s3)cc2)CC1	-4.4%[2.36 µM]	64.4%	5.01µM*	-2.4	-10.2	11.2µM*
S=c1[nH]ccn1-c1cccc(Cl)c1	-2.4%	x	u	11.0	15.9	12.6µM*
O=C(NCCc1ccccc1)C(=O)NCC1OCCN1S(=O)(=O)c1ccc(Br)cc1 (configuration not stated)	x	2.7%	-8.5%	1.4	x	32.6%
COc1cc(OC)c(OC)cc1/C=N/NC(=O)c1ccc2nc[nH]c2c1	-0.5%	x	-9.6%	-14.7	-22.6	16.9%
CCC(=O)N1CCc2cc(S(=O)(=O)CCC(=O)N3CCCC(C)C3)ccc21 (configuration not stated)	x	0.4%	-1.6%	1.4	x	-2.5%
CCC(=O)N1CCN=C1SCc1c(F)cccc1Cl	x	0.6%	-2.1%	0.6	6.3	11.2%
COC(=O)c1ccc(CSc2nnc(SCc3ccc(C(=O)OC)o3)s2)o1	-3.4%	-22.2%	2.4%	-3.7	-8.0	-9.2%
Nc1cc(S(=O)(=O)Nc2ccc(Cl)cc2)ccc1N1CCOCC1	0.2%	-9.0%	15.8µM*	1.0	-5.6	4.5%
CC(=O)Nc1cccc(-c2ccnc3c2CC(C)(C(=O)NCCc2ccccc2)O3)c1 (configuration not stated)	x	x	x	-2.0	2.1	x
COc1ccc(OC)c(/C=C/C(=O)OCC(=O)N2C(C)CCCC2C)c1 (configuration not stated)	x	x	x	-66.7*	-94.4*	x
CC1NC(=O)c2cc3ccccc3cc2-n2c1nc1ccc(F)cc1c2=O (configuration not stated)	x	x	x	6.8	3.9	x
OC1CCN(C(=S)Nc2ccc(Nc3ccccc3)cc2)CC1	-13.4%	-4.0%	0.0%[10 µM]	-8.0	1.7	-30.0%
O=C(CSc1cccc[n+]1[O-])Nc1ccccc1Oc1ccccc1	-3.4%	-2.0%	7.94µM*	6.1	-4.6	6.31µM*
O=C(Nc1cc(S(=O)(=O)N2CCCCC2)ccc1Cl)c1ccccc1NS(=O)(=O)c1ccc(F)cc1	6.8%	10.2%	5.62µM*	2.5	2.1	u
COc1ccc(NC(=S)NCC(O)c2ccccc2)c(OC)c1 (configuration not stated)	6.8%	14.7%	4.2%	-11.2	-24.7	-3.3%
COc1ccccc1OCC(=O)N/N=C/c1c(O)ccc2ccccc12	x	23.0%	2.51µM*	x	x	2.82µM*
Cc1ccc(NC(=S)c2ccncc2)c(C)c1	x	3.9%	-6.8%	1.3	x	u
CCOc1cc(N2CCOCC2)c(OCC)cc1NC(=O)Cc1ccccc1OC	-17.6%	-10.7%	22.4µM*	-19.9	-4.2	-52.9%
NS(=O)(=O)c1cc([N+](=O)[O-])ccc1NCc1cccnc1	x	u	-0.7%	-1.1	0.9	13.5%
COc1cc(C(=O)NC(=S)N(CCc2ccccc2)CCc2ccccc2)cc(OC)c1OC	u	u	0.794µM*	-16.7	-1.6	0.398µM*
CCOc1c2c(nc3ccc(Cl)cc13)CCC2	6.4%	6.3%	-24.5%	5.0	11.0	11.2µM*
N#C/C(=C\c1cccn1S(=O)(=O)c1ccccc1)S(=O)(=O)c1ccc(F)cc1	x	x	x	-13.4	-16.0	x
Cc1ccc(C)c(Sc2ccc(NC(=O)CCN3C(=O)NC4(CCCC4)C3=O)cc2)c1	x	x	x	-1.2	-4.7	x
Cc1ccc(OCCCn2c(CO)nc3ccccc32)cc1	6.2%	7.1%	1.3%	9.0	-7.1	25.9%
Fc1ccc(C(CNC(=S)NC2CCCCC2)N2CCOCC2)cc1 (configuration not stated)	9.3%	-4.6%	u	27.3	-12.3	8.91µM*
SMILES	CBFb-RUNX1 inh	MBNL1 CUG block	Gal4-VP16 FLuc	Six1-Eya2 inh	CtBP-E1A inh	RORgamma inh
CC(=O)c1ccc(NC(=S)NCCc2ccccn2)cc1	10.6%	x	-23.3%	9.5	-4.6	u
Cc1ccc(-c2nnc(N3CCCCC3)c3ccccc23)cc1S(=O)(=O)N1CCN(C)CC1	-3.7%	10.6%	u	-15.7	-11.1	-5.9%
COc1ccc(C(=O)Nc2ccccc2N2CCOCC2)cc1Br	1.8%	-2.2%	-20.7%	-1.4	3.6	17.8µM*
CN(C1=C(NC(=O)c2ccc(Cl)cc2)C(=O)c2ccccc2C1=O)c1ccccc1	0.5%	u	11.2µM*	-85.9*	-88.3*	11.2µM*
COc1cccc(NC(=O)CSc2nnc(-c3cc(C)n(-c4ccccc4)c3C)o2)c1	-15.9%	2.1%	11.2µM*	-14.6	-16.9	10µM*
CC1=NN(C(=O)c2ccc(Cn3nc(C)cc3C)o2)C(O)(C(F)(F)F)C1 (configuration not stated)	-5.8%	0.6%	5.62µM*	1.4	0.5	6.31µM*
O=C(NNC(=S)Nc1ccccc1)c1cccnc1	x	-2.3%	x	8.7	5.2	x
Cc1onc(-c2ccccc2Cl)c1C(=O)NC(=S)NCCc1ccccc1	22.3%	-12.9%	20µM*	13.5	5.6	10µM*
C=CCOc1ccc(C2NC(=S)NC3=C2CCc2ccccc23)cc1 (configuration not stated)	u	-0.1%	12.6µM*	-19.1	-10.3	3.55µM*
CCN1CCN(C(=O)CCc2nnc3ccc(N4CCC5(CC4)OCCO5)nn23)CC1	x	10.0%	-10.3%	4.8	x	-31.9%
CCc1nc2c(OCc3ccc(Cl)cc3)cccn2c1N(C)C(=O)c1ccncc1	x	x	x	-15.9	-1.1	x
O=C(c1ccco1)N1CCN(C/C=C/c2ccccc2)CC1	2.2%	-18.1%	-4.0%	6.2	-11.6	17.4%
CCCc1c(OCCCCc2nn[nH]n2)ccc(C(C)=O)c1O	17.8%	-10.3%	12.6µM*!	-7.9	-3.8	u
COc1cc(N/N=C(\C)c2ccc(O)c(C)c2)nc(-c2ccccc2)n1	-0.9%	2.0%	-26.9%	-7.6	-8.6	24.3%
CN1CCN(C(=S)NC(=O)c2ccc(Cl)cc2)CC1	-8.3%	-12.2%	1µM*	-0.1	-1.1	0.398µM*

Bioassay records (PubChem BioAssay)
